This is an account of results in PubChem BioAssay.

The experiment deals with Fibrinogen (Alexa647-labelled). Description: fibrinogen binders on compound microarrays, profiling panel, artefact control for SMM control-protein annotation, biochemical, small-molecule microarray, 635/667 nm fluorescence (AID 1131).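 Further: z-score merges 667 nm fluorescence with per-spot signal-to-noise over triplicate slides.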 Conditions: fibrinogen-A647 binding fluorescence, higher = more signal.
`CCCCC(O)C1C=CC2C(=O)N(Cc3ccccc3)C(=O)C2N1n1cnnc1` (configuration not stated) showed a composite z-score of 0.892. `COCCCNC(=O)[C@@]1(C)c2ccccc2C(=O)N(c2ccc(C)cn2)[C@H]1c1ccc(CO)cc1` gave a composite z-score of -1.03. `CCCC=C(CCC)[C@@H](NS(=O)(=O)c1cccc2cccnc12)c1ccc(C(=O)OC)cc1` returned a composite z-score of 0.395. For the compound `COc1ccccc1CN1C(=O)c2ccccc2[C@](Cc2ccccc2I)(C(=O)NCCN2CCOCC2)[C@@H]1c1ccc(CO)cc1`, the composite z-score was 0.913.

`C=C(COC)/C(=C/C[C@@H](OC(=O)c1ccncc1)c1cccc(OCCO)c1)c1cc(C(=O)OC)ccc1OC` showed a composite z-score of 0.199. On to `C=CCNC(=O)[C@@H]1[C@H]2C(=O)O[C@H](c3ccccc3)[C@H](c3ccccc3)N2[C@H](c2ccc(O)cc2)[C@@]12C(=O)Nc1ccc(C#CCCO)cc12`, for which the composite z-score was -1.22. Compound `COCCCNC(=O)[C@]1(Cc2ccccc2)N=C(c2ccc(OCCCO)cc2)O[C@@H]1c1ccccc1N=[N+]=[N-]` showed a composite z-score of 0.977. On to `COC(=O)C(CC#Cc1ccc2c(c1)[C@]1(C(=O)N2)[C@H](c2ccccc2OCCO)N2[C@H](c3ccccc3)[C@H](c3ccccc3)OC(=O)[C@H]2[C@@H]1C(=O)Nc1nc2ccccc2s1)C(=O)OC`, for which the composite z-score came to 0.97. To `CCOC(=O)C[C@H]1[C@H](OC(=O)c2cc3ccccc3oc2=O)[C@@H](NC(=O)c2ccc3ccccc3n2)c2cc(OCCCO)ccc2N1C(=O)c1ccc2ccccc2n1` belongs 0.541; to `NCCCCCCNC(=O)[C@H]1C[C@H]2C(=O)N3CCC[C@H]3C(=O)N2[C@H]1c1ccc(O)cc1`, 0.437.

As to `C=CCOC(=O)[C@@H]1[C@H]2C(=O)O[C@H](c3ccccc3)[C@H](c3ccccc3)N2[C@H](c2ccc(OCCOC(=O)[C@@H]3C[C@@H]4C(=O)N[C@@H](CCCCNC(C)=O)C(=O)N4[C@@H]3c3ccc(O)cc3)cc2)[C@@]12C(=O)Nc1ccc(I)cc12`, the composite z-score worked out at 0.207.

Take `COc1ccc([Si](C)(C)[C@@H]2[C@@H](CCO)O[C@]3(C(=O)N(Cc4ccccc4)c4ccc(N5C(=O)COc6ccccc65)cc43)[C@H]2C)cc1`: the composite z-score came out at 0.191. Compound `CN1C(=O)C2C=CC(C(O)c3cccc4ccccc34)N(NC(=O)OC(C)(C)C)C2C1=O` (configuration not stated) displayed a composite z-score of 0.691. For `COc1ccc(C(=O)Nc2ccc3c(c2)[C@]2(O[C@@H](CCO)[C@H]([Si](C)(C)c4ccc(OC)cc4)[C@H]2C)C(=O)N3Cc2ccccc2)cc1`, the composite z-score came to 0.491. In turn, `O=C1c2ccccc2[C@](Cc2ccccc2I)(C(=O)NC2CC2)[C@H](c2ccc(CO)cc2)N1Cc1ccccc1Cl` yielded a composite z-score of 0.0468.

Take `COC(=O)C(CC#Cc1ccc2c(c1)[C@]1(C(=O)N2)[C@H](c2ccc(O)cc2)N2[C@H](c3ccccc3)[C@H](c3ccccc3)OC(=O)[C@H]2[C@@H]1C(N)=O)C(=O)OC`: the composite z-score is -1.96. In the case of `CC(C)CNC(=O)[C@@]1(C)c2ccccc2C(=O)N(Cc2ccccc2)[C@H]1c1ccc(CO)cc1`, the composite z-score is -1.84. `COC(=O)C(CC#Cc1ccc2c(c1)[C@]1(C(=O)N2)[C@H](c2ccc(OCCO)cc2)N2[C@H](c3ccccc3)[C@H](c3ccccc3)OC(=O)[C@H]2[C@@H]1C(=O)O)C(=O)OC` came in with a composite z-score of 0.915. In turn, `CC(C)C(CO)N1C(=O)[C@@H]2[C@H]3C(=O)OCC=C[C@H]3OC23C=CCN(Cn2nnc4ccccc42)C(=O)[C@@H]13` (some centres not stated) came in with a composite z-score of -0.424. Take `O=C1N(Cc2ccccc2)c2ccccc2[C@H]2OC(c3ccc(OCCCO)cc3)=N[C@@]12CCS(=O)(=O)c1ccccc1`: the composite z-score is 0.984. The same measure for `CCCNC(=O)[C@@H]1c2ccccc2C(=O)N(CC23CC4CC(CC(C4)C2)C3)[C@H]1c1ccc(CO)cc1`: 0.957; for `C=C(C)[C@@H]1CC=C(C(O)C2C=CC3C(=O)N(C4CCCCC4)C(=O)C3N2Nc2ccc(OC)cc2)CC1` (some centres not stated): 1; for `OCCCC1=CC(c2cccs2)N(Cc2cccc(OC(F)(F)F)c2)CC1` (configuration not stated): -1.42. The same measure for `Cc1ccccc1C(O)C1C=CC2C(=O)N(Cc3ccccc3)C(=O)C2N1n1cnnc1` (configuration not stated): 1.02; for `COc1ccc([Si](C)(C)[C@H]2[C@H](CCO)O[C@@]3(C(=O)N(Cc4cccc(N5CCOC5=O)c4)c4ccccc43)[C@@H]2C)cc1`: 0.708; for `COCCOC(=O)N1C(=O)[C@@]2(c3cc(C#CC4(O)CCCCCC4)ccc31)[C@H](C(=O)N1CCc3cc(OC)c(OC)cc3C1)[C@H]1C(=O)O[C@H](c3ccccc3)[C@H](c3ccccc3)N1[C@@H]2c1ccccc1OCCO`: 0.608.

In turn, `CC(=O)NCCCC[C@@H]1NC(=O)[C@H]2C[C@@H](C(=O)NCCCCCN)[C@@H](c3cccc(OCCO)c3)N2C1=O` came in with a composite z-score of 0.829.
